Screen size: about 16,000 compounds; about 5,700 (36%) were called active. Inconclusive results (about 24%) are left out. The call rests on the fitted dose curve; in most records, active means well fitted curve in the direction sought with a large enough effect; inconclusive means small, poorly fitted or top-dose-only effect, or effect the other way; inactive means no such curve, though single readings can be large or run the other way. The list shows a part of the results.
Target: Cytochrome P450 1A2 (Homo sapiens) (UniProt P05177)
Experiment: Cytochrome panel assay with activity outcomes
Details: recombinant CYP, pro-luciferin dealkylation, luminescence, p450-cyp1a2; series mostly up to 57.1 µM
On the % scale 0 is the no-effect control and ±100 the full control effect.

Sequence of Cytochrome P450 1A2 (Homo sapiens) (P05177 whole entry, looked up): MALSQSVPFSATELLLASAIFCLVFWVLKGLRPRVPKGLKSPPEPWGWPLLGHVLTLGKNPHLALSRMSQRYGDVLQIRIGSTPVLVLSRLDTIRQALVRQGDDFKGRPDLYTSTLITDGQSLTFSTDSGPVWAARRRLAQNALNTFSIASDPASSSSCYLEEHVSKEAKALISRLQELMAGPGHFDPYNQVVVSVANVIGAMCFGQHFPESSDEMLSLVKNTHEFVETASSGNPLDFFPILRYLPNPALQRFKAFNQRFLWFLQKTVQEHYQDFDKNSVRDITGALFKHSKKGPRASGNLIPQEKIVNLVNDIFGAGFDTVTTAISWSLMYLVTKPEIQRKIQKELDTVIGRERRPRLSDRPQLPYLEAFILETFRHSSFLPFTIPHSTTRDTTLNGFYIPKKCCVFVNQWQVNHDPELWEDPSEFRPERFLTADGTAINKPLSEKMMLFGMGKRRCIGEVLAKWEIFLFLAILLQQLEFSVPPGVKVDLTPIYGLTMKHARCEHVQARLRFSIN

| Structure (SMILES) | activity, negative = inhibition | AC50 |
| --- | --- | --- |
| CC(C)=CCC/C(C)=C/CO/N=C1/C[C@@H](O)[C@@H](O)[C@@H]2[C@@H]3C(=O)N(C(C)(C)C)C(=O)[C@H]3CC[C@@H]12 | -0.662% [at 11.4 µM] (inactive) |  |
| COc1ccc2[nH]cc(CCNc3cc(-c4ccccc4C(F)(F)F)ncn3)c2c1 |  | 10000 nM (active) |
| COc1ccccc1-c1cc(NCc2ccccc2)ncn1 |  | 2510 nM (active) |
| CN1CC[C@@]2(CCN3CCc4c(oc5ccccc45)[C@@H]3C2)N(C)C1=O |  | inactive |
| Cc1ccc(OCC(O)Cn2c3ccccc3c3ccccc32)cc1 (stereo not drawn) |  | 1410 nM (active) |
| CCOC(=O)CSc1nnc(Cc2cc(=O)[nH]c(=O)[nH]2)n1-c1cccc(OC)c1 |  | inactive |
| Cc1nn(C)c(Cl)c1NC(=O)OCc1ccc(F)cc1 |  | 14100 nM (active) |
| CC(=O)O[C@@H](C)C[N+](C)(C)C |  | inactive |
| Nc1nc(N)[n+]([O-])c(N)c1NCO | -6.17% [at 11.4 µM] (inactive) |  |
| CO/N=C(\C(=O)N[C@@H]1C(=O)N2C(C(=O)O)=C(COC(C)=O)CS[C@@H]12)c1csc(N)n1 |  | inactive |
| CC(C)(C)NC(=O)CN(Cc1cccs1)C(=O)CCC(=O)Nc1nccs1 |  | inactive |
| CCCC[C@@H]1C[C@H]1C(NC(=O)c1ccco1)c1ccccc1 (stereo partly drawn) |  | 2000 nM (active) |
| O=C(Cn1cccc1)NC1CCCCCC1 |  | inactive |
| S=C(Nc1ccccc1)Nc1ccccc1C#Cc1ccccc1 |  | 501 nM (active) |
| OC[C@@H]1O[C@@H](n2cnc3c(NC4CCCCC4)ncnc32)[C@@H](O)[C@H]1O |  | inactive |
| CC(CCC(=O)O)(c1cc(Br)c(O)c(Br)c1)c1cc(Br)c(O)c(Br)c1 | -17.9% [at 2.29 µM] (inactive) |  |
| COc1cccc(CNCc2ccc(SC)cc2)c1OC |  | 15800 nM (active) |
| O=C(O)CCNc1ncnc2nc[nH]c12 | -6.59% [at 11.4 µM] (inactive) |  |
| O=C(c1ccco1)N1CCC2(CC1)CN(C(c1ccccc1)c1ccccc1)C2 |  | inactive |
| COC(=O)C1CCN(c2cc(=O)n(C3CCCCC3)c(=O)[nH]2)CC1 |  | inactive |

| Structure (SMILES) | activity, negative = inhibition | AC50 |
| --- | --- | --- |
| CC(=O)OC[C@@H]1O[C@H](CCON=C(C)C)C=C[C@@H]1OC(C)=O | 4.98% [at 11.4 µM] (inactive) |  |
| CC(=O)c1c(C)nc(-c2ccccc2)n1O |  | 15800 nM (active) |
| Cc1ccc([C@@H](O)c2cnc(C)n2Cc2ccccc2)cc1 | -10.8% [at 11.4 µM] (inactive) |  |
| CCN(CC)C(=O)Cn1cnc([N+](=O)[O-])n1 |  | inactive |
| Cc1ccc(Oc2nc(-c3ccccc3)ncc2S(C)(=O)=O)cc1 |  | 2820 nM (active) |
| Cc1ccc2c(c1)N[C@H](c1ccc(C(=O)O)cc1)c1cccn1-2 |  | 794 nM (active) |
| CC(C)C[C@@H](N)C(=O)Nc1ccc2ccccc2c1 |  | 1580 nM (active) |
| NCCCCCCCCCCN |  | inactive |
| CC(C)(C)CC(C)(C)c1cc(O)c(O)c(CN2CCCCC2)c1 | -0.989% [at 11.4 µM] (inactive) |  |
| COCCNc1nc(-c2ccccc2Cl)nc2ccccc12 |  | 126 nM (active) |
| CCCC[C@@H]1CN2[C@H](c3ccc(Br)cc3)[C@H](C)CC[C@H]2C(=O)O1 | 3.25% [at 11.4 µM] (inactive) |  |
| N#Cc1ccc(CN2CCC3(CC2)CCN(C(=O)c2ccncc2)CC3)cc1 |  | inactive |
| COc1ccc2c(c1)C(=NN)c1cc(OC)ccc1-2 |  | 112 nM (active) |
| FC(F)(F)c1ccccc1-c1cc(N2CCNCC2)ncn1 |  | 5010 nM (active) |
| O=C(Nc1ccccc1)N1CCCC2(CCN(C(=O)c3cnccn3)CC2)C1 |  | inactive |
| O=C(O)[C@H]([C@H]1NCCS1)N1Cc2ccccc2C1 | -13.4% [at 2.29 µM] (inactive) |  |
| Cc1ccc(NC(=O)NNC(=O)Cn2nc(-c3ccccc3)c(-c3ccccc3)c(C#N)c2=O)cc1 |  | inactive |
| Cn1c(=O)c2nc(-c3ccccc3)oc2c2ccccc21 |  | 398 nM (active) |
| Cc1ccc(C)n1CCN1CCN(CC(=O)Nc2cc(C(F)(F)F)ccc2Cl)CC1 |  | 25100 nM (active) |
| CC(NC(=O)Cc1ccc(F)cc1)c1ccccc1 (stereo not drawn) |  | inactive |

| Structure (SMILES) | activity, negative = inhibition | AC50 |
| --- | --- | --- |
| CC(C)(C)C(=O)NC(c1ccc(Cl)cc1)[C@]1(C)C[C@H]1C1CCCCC1 (stereo partly drawn) |  | inactive |
| CC(C)CCNC1=NCCCCC1 |  | inactive |
| Cc1cc2nc(CCN(C(=S)NCC(C)C)C3CCCC3)[nH]c2cc1C |  | 3160 nM (active) |
| O=C1OCCC=C1[C@@H](O)CCc1ccccc1 | -0.0227% [at 11.4 µM] (inactive) |  |
| COC(=O)c1ccccc1NC(=O)c1cc2nc(C3CC3)cc(C(F)(F)F)n2n1 |  | 1580 nM (active) |
| Clc1ccc(CSc2nnc(-c3cccnc3)o2)cc1 |  | 3550 nM (active) |
| COc1ccc(OCCn2c(C)c(/C=N/n3cnnc3)c3ccccc32)cc1 |  | 398 nM (active) |
| NS(=O)(=O)c1cc(C(=O)O)cc(N2CCCC2)c1Oc1ccccc1 |  | inactive |
| CC(C)CCn1nnnc1C(c1ccc(F)cc1)N1CCN(C(=O)c2ccco2)CC1 (stereo not drawn) |  | inactive |
| C=CCn1c(SCC(=O)Nc2ncc(Cc3ccc(Br)cc3)s2)nnc1-c1ccncc1 |  | inactive |
| CN1CCC[C@@H]1CCO[C@](C)(c1ccccc1)c1ccc(Cl)cc1 |  | inactive |
| CO[C@H]1COC(=O)C/C=C\[C@H](C)COC(=O)[C@@H](C)NC(=O)C/C=C\[C@@H]1C | -2.38% [at 11.4 µM] (inactive) |  |
| CCCCNC(=O)CSc1nc2cc(OC)c(OC)cc2c(=O)n1Cc1ccc(OC)cc1 |  | inactive |
| O=C(O)CCCc1ccc2ccc3ccccc3c2c1 |  | 2000 nM (active) |
| Cc1cccc(CNc2ccnc(-c3ccccc3C(F)(F)F)n2)c1 |  | 6310 nM (active) |
| N/N=C1/CC(=O)NC(=O)N1 |  | 631 nM (active) |
| CCN1CCCC1CNC(=O)CCNC(=O)c1cc(OC)c(OC)c(OC)c1 (stereo not drawn) |  | inactive |
| COc1ccccc1-c1nc(NCc2cccs2)c2ccccc2n1 |  | 631 nM (active) |
